# Results filed as inconclusive are left out. The source made the active and inactive calls. Unless noted, the call rests on the fitted dose curve; in most records, active means well fitted curve in the direction sought with a large enough effect; inconclusive means small, poorly fitted or top-dose-only effect, or another doubt; inactive means no such curve, though single readings can be large; an effect the other way counts as inactive or inconclusive.
# How the values were obtained:
# [1] = target: Lysosomal acid glucosylceramidase (Homo sapiens) (UniProt P04062); test: Glucocerebrosidase-p2 (AID 348; in the data active means potency below about 10 µM; further: potency means the concentration at half of the fitted maximal effect); conditions: purified GBA, blue fluorogenic substrate, 40 min
# Summary of the method: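 Normal human glucocerebrosidase (0.2 nM) with blue fluorogenic substrate (80 uM final) in citrate/phosphate pH 5.9 with 10mM sodium taurocholate, 0.01% tween-20; 40 min RT, NaOH/glycine stop; fluorescence Ex 365/Em 440; AC50 from a titration from 0.6 nM upwards.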
# [2] = AP1 Signaling Pathway (AID 357; active means well fitted curve in either direction with a large enough effect, not every such curve was filed as active;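 further: ME-180 reporter cells stimulated with EGF at its EC50 level; on the % scale 0 is the no-effect control and ±100 the full control effect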); conditions: ME-180 AP-1-bla reporter, EGF-induced, beta-lactamase ratio, 5 h; at 7.69 µM (top of the series) unless noted
# Summary of the method: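 First, ME-180 AP-1-bla cells were cultured overnight at 37 °C in low-serum Opti-MEM. Next, titrated compounds with EC50 EGF were incubated 5 hours. Finally, CCF4 was added for 2.5 hours and the 460/530 nm ratio recorded.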
# [3] = target: Cytochrome P450 1A2 (Homo sapiens) (UniProt P05177); test: p450-cyp1a2 (AID 410; calls by dose curve; further: potency means the concentration at half of the fitted maximal effect)
# Summary of the method: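 20nM CYP1A2, 100uM Luciferin-ME (=Km), 100mM KPO4; cpd 10 min RT; +NADPH regen, 60 min RT; stop/detect 20 min; luminescence. Normalized to furafylline 57 uM = full inhibition.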
# [4] = NFAT Signaling Pathway (AID 444; active means well fitted curve in either direction with a large enough effect, not every such curve was filed as active;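 further: carbachol stimulus at about its EC50 of 1 µM final; on the % scale 0 is the no-effect control and ±100 the full control effect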); conditions: Jurkat NFAT-bla M1, carbachol, beta-lactamase ratio, 5 h; at 7.69 µM (top of the series) unless noted
# Summary of the method: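 Read-out: CCF4 FRET ratio (460 nm/530 nm) after 1 h RT dye loading, used for %activity and AC50 from titration series. Cells: Jurkat NFAT-β-lactamase/M1 line, treated with compound plus 1 uM carbachol for 5 h, 37 °C.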
# [5] = Stat Signaling Pathway (AID 446; active means well fitted curve in either direction with a large enough effect, not every such curve was filed as active;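 further: ME-180 cervical cancer cells given 40 pM IL-6 alongside compound; SIE-controlled beta-lactamase reporter measured as 460/530 nm FRET emission ratio; on the % scale 0 is the no-effect control and ±100 the full control effect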); conditions: ME-180 SIE beta-lactamase reporter, IL-6 stimulated, 5 h; at 7.69 µM (top of the series) unless noted
# Summary of the method: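 Emission at 460 and 530 nm (excitation 405 nm) reports SIE-controlled beta-lactamase in ME-180 cells. Cells received compound with 40 pM IL-6 for 5 hrs at 37 C; data scaled between 300 pM IL-6 and 125 nM JAK-inhibitor controls.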
# [6] = target: Glucocorticoid receptor (Homo sapiens) (UniProt P04150); test: GR-GFP Redistribution (AID 450;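 active means compounds whose dose series gives a full or clear partial fitted curve of increased nuclear translocation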; further: potency means the concentration at half of the fitted maximal effect); conditions: U2OS GR-GFP nuclear translocation, laser cytometry, 2 h
# [7] = target: Glucocorticoid receptor (Homo sapiens) (UniProt P04150); test: GR-EFC Redistribution (AID 451; calls by dose curve; further: potency means the concentration at half of the fitted maximal effect); conditions: CHO-K1 GR-EFC translocation, beta-gal luminescence, 2 h
# Summary of the method: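 Translocation of GR-ED fusion to nuclear EA restores b-gal, read by luminescence after 1 h room-temperature detection. Engineered CHO-K1 biosensor cells, 1,000/well, exposed 2 h at 37 C to titrations up to 46 uM final.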
# [8] = target: Mitogen-activated protein kinase 10 (Mus musculus) (UniProt Q61831); test: JNK3 AlphaScreen Assay (AID 530; active means well fitted curve in either direction with a large enough effect, not every such curve was filed as active;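 further: kinase came from lysate of stimulated human HepG2 cells; signal reports phosphorylation of biotinylated GST-cJun 1-79 at Ser73 with 10 µM ATP; on the % scale 0 is the no-effect control and ±100 the full control effect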)
# Summary of the method: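 Kinase buffer: 20 mM Tris-HCl pH 7.6, 10 mM MgCl2, 1 mM DTT, 0.1 mM Na3VO4, 0.01% Tween-20; ATP 10 uM. Substrate biotin-GST-cJun(1-79), enzyme from activated HepG2 lysates. Detection by Ser73 phospho-antibody AlphaScreen.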
# [9] = target: 3',5'-cyclic-AMP phosphodiesterase 4B (Homo sapiens) (UniProt Q07343); test: qHTS Assay for Inhibitors of PDE-IV (AID 607; active means well fitted activation curve with a large enough effect in the main read-out, with a control signal flat, not every such curve was filed as active; further: % of control where 0% means no effect)
# Summary of the method: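 The readout is membrane depolarisation from a cAMP-sensing CNG channel, detected with a potential dye at ex 535/em 590. Cells were HEK293-derived (endogenous PDE-IV) at 1000 cells/well, titrated up to 22.9 uM final.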
# [10] = target: Cytochrome P450 3A4 (Homo sapiens) (UniProt P08684); test: qHTS Assay for Activators of Cytochrome P450 3A4 (AID 885); further: nearly all actives have a fitted effect of over 65% in size
# Summary of the method: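 Activators are scored by enhanced luminescence from CYP3A4 conversion of luciferin-PPXE (25uM, equal to KM) to luciferin, after 60 min at RT with an NADPH-regenerating system.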
# [11] = qHTS Assay for Identification of Small Molecule Agonists for Hypoxia Response Element Signaling Pathway (AID 914; active means well fitted activation curve with a large enough effect in the signal ratio, with a control signal flat, not every such curve was filed as active; the % refers to the signal ratio; further: % of control where 0% means no effect); conditions: ME-180 (cervical carcinoma) HRE-bla reporter, beta-lactamase ratio, CoCl2, 17 h; activation: stronger effect = higher value
# Summary of the method: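 HRE-bla ME-180 assay for agonist-like enhancement of an EC50 CoCl2 stimulus: 17 h at 37 degrees Celsius, CCF4 for 2.5 h, ratiometric 460/530 nm signal converted to %Activity and fitted to AC50.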
# [12] = target: Dual specificity protein kinase CLK4 (Homo sapiens) (UniProt Q9HAZ1); test: qHTS Assay for Inhibitors of CDC-like Kinase 4 (Kinase-Glo Assay) (AID 1770); further: on the % scale 0 is the no-effect control and ±100 the full control effect; nearly all actives have a fitted effect of over 65% in size
# Summary of the method: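 Luminescent ATP-depletion read-out (Kinase-Glo) after 4.5 h room-temperature reaction of Clk4 (25 nM final) with RS peptide (100 uM) and ATP (1 uM), pH 7.5 Tris buffer with MgCl2 and DTT.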
# [13] = target: Dual specificity protein kinase CLK4 (Homo sapiens) (UniProt Q9HAZ1); test: qHTS Assay for Inhibitors of CDC-like Kinase 4 (ADP-Glo Assay) (AID 1771); further: on the % scale 0 is the no-effect control and ±100 the full control effect; nearly all actives have a fitted effect of over 70% in size
# Summary of the method: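 25 nM Clk4, 100 uM RS peptide, 1 uM ATP (final); 2 mM MgCl2, 0.5 mM EGTA, 2.5 mM DTT, 0.01% Triton X-100; 1 hr RT. ADP-Glo readout: ATP depletion 45 min, conversion/luciferase 30 min, luminescence.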
# [14] = target: Dual specificity protein kinase CLK4 (Homo sapiens) (UniProt Q9HAZ1); test: qHTS Assay for Inhibitors of CDC-like Kinase 4 (ADP-FP Assay) (AID 1795);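 further: recombinant human CLK4 phosphorylating RS repeat peptide at 1 µM ATP; on the % scale 0 is the no-effect control and ±100 the full control effect; nearly all actives have a fitted effect of over 60% in size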
# Summary of the method: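 Kinase activity was measured as ADP production using Transcreener orange tracer (4 nM) and ADP antibody (1 ug/mL) fluorescence polarization, with ADP calculated from a calibration curve. The 1 h reaction contained 6.25 nM Clk4, 1 uM ATP and 100 uM RS peptide at pH 7.5 with Mg2+.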
# [15] = target: Ubiquitin carboxyl-terminal hydrolase 1 (Homo sapiens) (UniProt O94782); test: Inhibitors of USP1/UAF1: Pilot qHTS (AID 504865);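 further: rhodamine fluorescence freed from ubiquitin-rhodamine substrate followed over time; top concentration of the series differs between compounds; on the % scale 0 is the no-effect control and ±100 the full control effect; nearly all actives have a fitted effect of over 35% in size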
# Summary of the method: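 Deubiquitinase activity followed as kinetic rhodamine fluorescence release from 150 nM Ub-Rho. 1 nM USP1/UAF1 with compound, after 15 min room-temperature preincubation, in HEPES pH 7.8 buffer containing TCEP, EDTA, BSA and Tween-20.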
# [16] = Counterscreen qHTS for small molecule stabilizers of the endoplasmic reticulum resident proteome: GLuc-NoTag assay (AID 1508627);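 further: SH-SY5Y cells given compound then 100 nM thapsigargin to empty ER calcium; 0% = thapsigargin alone and -100% = DMSO vehicle control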
# Summary of the method: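 Counterscreen line: SH-SY5Y-GLuc-NoTag cells, treated with compound 19 hr before a 4 hr, 100 nM thapsigargin calcium depletion. Secreted Gaussia luciferase in the medium was measured by luminescence after coelenterazine was added (0.07x final), with cells unlysed.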
# [17] = Confirmatory qHTS for small molecule stabilizers of the endoplasmic reticulum resident proteome: Secreted ER Calcium Modulated Protein (SERCaMP) assay (AID 1508628); further: nearly all actives have a fitted effect of over 40% in size; further: potency means the concentration at half of the fitted maximal effect
# Summary of the method: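 GLuc-SERCaMP-expressing SH-SY5Y cells, pretreated 16 h with compound, are challenged with thapsigargin to empty ER calcium stores; after 4 h, coelenterazine is added directly to the medium and luminescence is imaged.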
# [18] = Cell Viability qHTS for small molecule stabilizers of the endoplasmic reticulum resident proteome (AID 1508629); conditions: cell viability counter-screen, 100 nM thapsigargin for final 4 h
# [19] = qHTS Assay for Lipid Storage Modulators (AID 1519; calls by dose curve); conditions: Drosophila S3 cells, BODIPY lipid droplet/cell ratio, laser cytometry, cells loaded with oleic acid
# Summary of the method: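 Cells seeded at 5,000 per well were treated with compounds over a concentration series and loaded with oleic acid (400 uM, as added). Lipid droplet fluorescence (488 nm excitation, 500-530 nm channel) was read by laser-scanning cytometry and normalized to 20 uM Triacsin C.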
# [20] = target: Cytochrome P450 3A4 (Homo sapiens) (UniProt P08684); test: qHTS Assay for Inhibitors and Substrates of Cytochrome P450 3A4 (AID 884); further: potency means the concentration at half of the fitted maximal effect; nearly all actives have a fitted effect of over 50% in size
# Summary of the method: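 Luminescent readout of luciferin produced by CYP3A4 (20 nM) dealkylation of Luciferin-PPXE, 25 uM (its KM). NADPH-driven reaction ran 60 min at RT after 10 min compound preincubation; data scaled to 57 uM ketoconazole as 100% inhibition.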
# [21] = target: Cytochrome P450 2D6 (Homo sapiens) (UniProt P10635); test: qHTS Assay for Inhibitors and Substrates of Cytochrome P450 2D6 (AID 891); further: potency means the concentration at half of the fitted maximal effect; nearly all actives have a fitted effect of over 60% in size
# Summary of the method: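 Luminescent read-out of luciferin formed by 5 nM human CYP2D6 demethylating 30 uM Luciferin-ME EGE (Km level) over 60 min at room temperature after NADPH regeneration addition. Data normalized to full inhibition by 1.43 uM quinidine.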
# Chain of Cytochrome P450 1A2 (Homo sapiens) (P05177 whole entry, looked up): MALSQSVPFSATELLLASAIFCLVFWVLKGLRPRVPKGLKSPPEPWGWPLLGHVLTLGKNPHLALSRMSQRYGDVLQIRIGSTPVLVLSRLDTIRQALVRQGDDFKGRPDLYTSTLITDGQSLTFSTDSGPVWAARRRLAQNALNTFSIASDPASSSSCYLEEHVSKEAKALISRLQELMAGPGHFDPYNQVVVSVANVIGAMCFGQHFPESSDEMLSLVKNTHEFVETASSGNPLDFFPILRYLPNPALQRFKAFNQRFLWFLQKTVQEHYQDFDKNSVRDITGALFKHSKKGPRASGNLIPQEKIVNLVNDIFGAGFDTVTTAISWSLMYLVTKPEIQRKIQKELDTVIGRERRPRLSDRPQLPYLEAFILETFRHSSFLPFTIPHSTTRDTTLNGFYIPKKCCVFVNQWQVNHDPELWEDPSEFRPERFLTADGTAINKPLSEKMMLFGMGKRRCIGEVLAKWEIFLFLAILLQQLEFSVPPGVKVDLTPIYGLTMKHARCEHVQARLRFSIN
# Chain of Ubiquitin carboxyl-terminal hydrolase 1 (Homo sapiens) (O94782 whole entry, looked up): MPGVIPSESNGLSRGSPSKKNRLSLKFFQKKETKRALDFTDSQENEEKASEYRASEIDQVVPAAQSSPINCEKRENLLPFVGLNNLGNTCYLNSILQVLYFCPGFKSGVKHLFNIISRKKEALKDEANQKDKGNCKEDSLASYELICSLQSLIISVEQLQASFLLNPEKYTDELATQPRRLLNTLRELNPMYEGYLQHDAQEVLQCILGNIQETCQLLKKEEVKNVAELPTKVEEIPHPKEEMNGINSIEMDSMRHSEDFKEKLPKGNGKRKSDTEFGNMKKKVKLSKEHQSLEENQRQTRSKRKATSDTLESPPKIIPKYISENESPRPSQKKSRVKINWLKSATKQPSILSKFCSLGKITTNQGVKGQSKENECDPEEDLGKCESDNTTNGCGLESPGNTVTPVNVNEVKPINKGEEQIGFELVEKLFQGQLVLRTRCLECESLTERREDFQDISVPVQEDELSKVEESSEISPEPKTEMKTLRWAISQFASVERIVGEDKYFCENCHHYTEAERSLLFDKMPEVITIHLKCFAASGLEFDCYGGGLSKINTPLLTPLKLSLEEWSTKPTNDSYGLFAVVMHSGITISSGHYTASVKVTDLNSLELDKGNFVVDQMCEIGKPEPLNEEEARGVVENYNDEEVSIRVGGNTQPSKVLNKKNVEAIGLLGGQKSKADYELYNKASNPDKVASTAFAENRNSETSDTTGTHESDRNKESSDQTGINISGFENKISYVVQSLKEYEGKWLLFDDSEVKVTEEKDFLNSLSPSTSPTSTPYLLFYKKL
# Chain of 3',5'-cyclic-AMP phosphodiesterase 4B (Homo sapiens) (Q07343 whole entry, looked up): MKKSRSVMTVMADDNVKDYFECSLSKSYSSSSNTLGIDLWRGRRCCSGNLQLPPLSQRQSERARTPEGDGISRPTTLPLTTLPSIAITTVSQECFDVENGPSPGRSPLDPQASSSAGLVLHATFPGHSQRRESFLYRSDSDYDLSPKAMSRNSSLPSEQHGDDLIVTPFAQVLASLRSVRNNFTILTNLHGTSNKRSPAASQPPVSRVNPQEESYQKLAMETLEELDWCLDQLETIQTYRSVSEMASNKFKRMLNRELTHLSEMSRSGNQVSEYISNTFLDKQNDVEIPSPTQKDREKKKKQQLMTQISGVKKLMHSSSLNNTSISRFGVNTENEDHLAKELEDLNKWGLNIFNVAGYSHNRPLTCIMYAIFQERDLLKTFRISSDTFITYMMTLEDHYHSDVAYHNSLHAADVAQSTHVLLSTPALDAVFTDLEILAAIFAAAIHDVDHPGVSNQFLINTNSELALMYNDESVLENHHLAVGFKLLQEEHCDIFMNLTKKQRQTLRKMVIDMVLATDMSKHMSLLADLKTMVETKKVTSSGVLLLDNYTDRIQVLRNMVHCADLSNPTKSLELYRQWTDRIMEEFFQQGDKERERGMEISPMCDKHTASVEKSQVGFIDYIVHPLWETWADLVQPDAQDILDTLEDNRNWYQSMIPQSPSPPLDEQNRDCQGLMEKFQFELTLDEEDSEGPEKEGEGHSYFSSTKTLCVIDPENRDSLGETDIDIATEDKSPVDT
# Chain of Dual specificity protein kinase CLK4 (Homo sapiens) (Q9HAZ1 whole entry, looked up): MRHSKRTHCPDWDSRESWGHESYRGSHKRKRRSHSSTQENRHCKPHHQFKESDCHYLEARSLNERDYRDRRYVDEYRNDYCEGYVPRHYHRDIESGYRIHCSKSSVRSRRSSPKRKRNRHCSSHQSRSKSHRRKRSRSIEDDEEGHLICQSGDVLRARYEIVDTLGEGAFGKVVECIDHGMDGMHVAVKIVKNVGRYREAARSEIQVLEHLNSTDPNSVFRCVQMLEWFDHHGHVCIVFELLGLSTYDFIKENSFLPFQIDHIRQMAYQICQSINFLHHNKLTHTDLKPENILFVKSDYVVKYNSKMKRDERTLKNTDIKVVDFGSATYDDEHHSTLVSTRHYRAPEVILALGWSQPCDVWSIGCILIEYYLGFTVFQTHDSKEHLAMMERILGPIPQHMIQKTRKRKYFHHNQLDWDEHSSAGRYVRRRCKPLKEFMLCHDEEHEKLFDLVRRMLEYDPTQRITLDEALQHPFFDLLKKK
# Chain of Cytochrome P450 3A4 (Homo sapiens) (P08684 whole entry, looked up): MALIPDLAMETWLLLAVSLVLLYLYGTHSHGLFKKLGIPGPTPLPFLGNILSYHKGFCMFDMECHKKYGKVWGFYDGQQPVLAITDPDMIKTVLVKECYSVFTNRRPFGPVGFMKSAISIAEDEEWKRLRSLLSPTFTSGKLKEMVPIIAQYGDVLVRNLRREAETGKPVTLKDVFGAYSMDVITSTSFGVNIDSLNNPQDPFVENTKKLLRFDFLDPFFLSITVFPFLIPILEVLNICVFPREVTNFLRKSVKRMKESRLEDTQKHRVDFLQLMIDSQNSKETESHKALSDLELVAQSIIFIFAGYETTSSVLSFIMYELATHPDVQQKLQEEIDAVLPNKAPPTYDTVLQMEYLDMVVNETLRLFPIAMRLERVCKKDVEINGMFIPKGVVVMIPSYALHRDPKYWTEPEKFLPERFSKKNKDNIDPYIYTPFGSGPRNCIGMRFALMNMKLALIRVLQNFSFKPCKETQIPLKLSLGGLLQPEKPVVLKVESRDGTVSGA
# Chain of Glucocorticoid receptor (Homo sapiens) (P04150 whole entry, looked up, the tested form may be a part): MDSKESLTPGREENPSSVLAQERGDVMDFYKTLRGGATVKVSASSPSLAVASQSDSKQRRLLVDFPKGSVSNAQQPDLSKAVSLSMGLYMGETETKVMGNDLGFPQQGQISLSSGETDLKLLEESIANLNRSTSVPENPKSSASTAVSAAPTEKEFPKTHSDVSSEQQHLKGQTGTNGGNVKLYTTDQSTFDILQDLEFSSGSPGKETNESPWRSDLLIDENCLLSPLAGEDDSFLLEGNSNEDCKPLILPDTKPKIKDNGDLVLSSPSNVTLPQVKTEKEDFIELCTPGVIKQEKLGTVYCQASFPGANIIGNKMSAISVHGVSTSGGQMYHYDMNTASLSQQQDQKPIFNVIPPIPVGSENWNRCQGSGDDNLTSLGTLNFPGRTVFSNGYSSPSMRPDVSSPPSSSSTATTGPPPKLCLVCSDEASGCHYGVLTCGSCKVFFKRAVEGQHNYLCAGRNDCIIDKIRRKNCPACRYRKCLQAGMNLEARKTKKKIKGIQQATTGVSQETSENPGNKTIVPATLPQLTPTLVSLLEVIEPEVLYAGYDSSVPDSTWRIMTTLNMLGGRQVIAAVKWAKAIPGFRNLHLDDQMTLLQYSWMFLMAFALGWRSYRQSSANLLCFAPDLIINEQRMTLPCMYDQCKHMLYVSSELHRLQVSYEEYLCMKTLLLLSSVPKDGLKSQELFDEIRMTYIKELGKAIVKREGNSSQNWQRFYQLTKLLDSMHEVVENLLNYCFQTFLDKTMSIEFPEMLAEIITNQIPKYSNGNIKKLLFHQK
# Chain of Lysosomal acid glucosylceramidase (Homo sapiens) (P04062 whole entry, looked up): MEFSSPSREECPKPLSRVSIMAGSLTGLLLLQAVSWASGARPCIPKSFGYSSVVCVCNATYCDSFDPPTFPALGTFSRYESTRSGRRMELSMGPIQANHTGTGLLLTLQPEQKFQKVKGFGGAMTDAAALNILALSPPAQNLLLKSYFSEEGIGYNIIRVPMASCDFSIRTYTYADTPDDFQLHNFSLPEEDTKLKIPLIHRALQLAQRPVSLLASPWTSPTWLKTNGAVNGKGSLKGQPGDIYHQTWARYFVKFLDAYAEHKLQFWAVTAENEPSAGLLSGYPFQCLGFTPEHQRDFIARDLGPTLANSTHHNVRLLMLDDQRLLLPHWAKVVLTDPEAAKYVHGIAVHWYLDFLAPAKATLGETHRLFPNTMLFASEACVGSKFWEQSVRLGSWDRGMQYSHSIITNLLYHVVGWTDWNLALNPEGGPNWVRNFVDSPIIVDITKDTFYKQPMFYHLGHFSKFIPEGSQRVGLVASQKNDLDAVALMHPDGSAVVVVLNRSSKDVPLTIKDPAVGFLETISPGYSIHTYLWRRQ
# Chain of Cytochrome P450 2D6 (Homo sapiens) (P10635 whole entry, looked up): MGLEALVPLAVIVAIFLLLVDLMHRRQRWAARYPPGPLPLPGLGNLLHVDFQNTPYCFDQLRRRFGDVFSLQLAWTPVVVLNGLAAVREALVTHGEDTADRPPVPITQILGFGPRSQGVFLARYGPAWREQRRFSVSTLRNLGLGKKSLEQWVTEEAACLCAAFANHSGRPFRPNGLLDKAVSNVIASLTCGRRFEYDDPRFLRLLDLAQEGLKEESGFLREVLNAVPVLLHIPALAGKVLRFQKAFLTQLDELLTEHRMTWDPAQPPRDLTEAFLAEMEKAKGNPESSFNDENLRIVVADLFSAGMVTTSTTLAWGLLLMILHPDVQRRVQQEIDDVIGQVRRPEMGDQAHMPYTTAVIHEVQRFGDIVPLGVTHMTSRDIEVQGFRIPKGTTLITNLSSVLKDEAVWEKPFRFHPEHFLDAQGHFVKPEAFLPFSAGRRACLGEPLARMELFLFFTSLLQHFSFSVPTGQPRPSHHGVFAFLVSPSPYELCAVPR
compound,measurement,setting,value
CN1CCN(c2nc(-c3ccccc3C(F)(F)F)nc3ccccc23)CC1,Potency,[1],> 11.4 µM (inactive)
same,"activity change, negative = inhibition",[2],-3.47% (inactive)
same,Potency,[3],10 µM (active)
same,"activity change, negative = inhibition",[4],-6.69% (inactive)
same,"activity, negative = inhibition",[5],-4.43% (inactive)
same,Potency,[6],> 46 µM (inactive)
same,Potency,[7],> 46 µM (inactive)
same,outcome,[8],inactive
same,Potency,[9],inactive
same,Potency,[10],inactive
same,activation,[11],-4.44% (inactive)
same,Potency,[12],inactive
same,Potency,[13],inactive
same,Potency,[14],inactive
same,Potency,[15],inactive
same,Potency,[16],inactive
same,Potency,[17],14.1 µM (active)
same,max response,[18],16.6% (inactive)
COc1c2c(c(C(=O)/C=C/C(C)=C/c3ccccc3)c3c1OCO3)CCN(C)C2,Potency,[16],inactive
COc1ccc(-n2c(=O)c(-c3cccc(C#N)c3)nc3cnc(N4CCNCC4)nc32)cc1,"activity change, negative = inhibition",[2],6.83% (inactive)
same,Potency,[3],15.8 µM (active)
same,"activity change, negative = inhibition",[4],5.29% (inactive)
same,"activity, negative = inhibition",[5],13.3% (inactive)
same,Potency,[6],> 9.22 µM (inactive)
same,outcome,[8],inactive
same,Potency,[9],inactive
same,"activity change, negative = inhibition",[19]; at 57.5 µM (top of the series),9.59% (inactive)
same,max response,[19]; measured here: cell count channel max response,24%
same,max response,[19]; measured here: lipid channel max response,29.5%
same,Potency,[12],inactive
same,Potency,[13],inactive
same,Potency,[14],inactive
same,Potency,[15],inactive
same,Potency,[16],inactive
same,Potency,[17],25.1 µM (active)
CCNc1ncc2nc(CCc3ccccc3)c(=O)n(-c3ccccc3)c2n1,Potency,[1],> 11.4 µM (inactive)
same,"activity change, negative = inhibition",[2],-30.4% (inactive)
same,Potency,[3],1.26 µM (active)
same,"activity change, negative = inhibition",[4],-2.92% (inactive)
same,"activity, negative = inhibition",[5],16.3% (inactive)
same,Potency,[6],> 9.22 µM (inactive)
same,Potency,[7],> 46 µM (inactive)
same,outcome,[8],inactive
same,Potency,[20],5.01 µM (active)
same,Potency,[10],inactive
same,Potency,[16],inactive
same,Potency,[17],35.5 µM (active)
same,max response,[18],16.3% (inactive)
COc1cc(CN2CCN(C(=O)c3ccc(-c4ccccc4)cc3)CC2)cc(OC)c1OC,Potency,[16],inactive
same,Potency,[17],inactive
OC[C@H]1NC[C@H](O)[C@@H](O)[C@@H]1O,Potency,[16],inactive
same,Potency,[17],inactive
same,max response,[18],6.89% (inactive)
c1cncc(-c2nc(N3CCNCC3)c3ccccc3n2)c1,Potency,[1],> 11.4 µM (inactive)
same,"activity change, negative = inhibition",[2],8.36% (inactive)
same,Potency,[3],2.51 µM (active)
same,"activity change, negative = inhibition",[4],7.65% (inactive)
same,"activity, negative = inhibition",[5],4.77% (inactive)
same,Potency,[6],> 46 µM (inactive)
same,Potency,[7],> 46 µM (inactive)
same,outcome,[8],inactive
same,Potency,[9],inactive
same,Potency,[10],inactive
same,Potency,[21],7.94 µM (active)
same,Potency,[15],inactive
same,Potency,[16],inactive
same,Potency,[17],22.4 µM (active)
same,max response,[18],15.1% (inactive)

# Reference: PubChem BioAssay (NCATS)
